Experimental data from PubChem BioAssay (NCATS).
Inconclusive results are not listed. Entries that show only a call come without a potency. A number with no mark means an inactive call. Active and inactive are the calls of the source. Calls follow the shape of the dose curve; as a rule, active = well fitted inhibition curve with a large enough effect; inconclusive = small, poorly fitted or top-dose-only effect; inactive = flat fitted curve, though single readings scatter.

What was measured:
[1] = qHTS profiling for inhibitors of Plasmodium falciparum proliferation (AID 504749); also: nearly all actives have a fitted effect of over 60% in size; settings: P. falciparum in erythrocytes, SYBR Green DNA, 72 h
How it was run: (§1)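 Fluorescence of SYBR Green-bound parasite DNA, read at 485/535 nm, served as the growth measure. Infected erythrocytes were cultured with compound 72 h; artemisinin (0.29 uM) and DMSO wells defined the normalization range.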

[2] = test system: 3D7; assay: as above; settings: P. falciparum in erythrocytes, SYBR Green DNA, 72 h; series mostly up to 28.7 µM
How it was run: as §1

[3] = test system: 7G8; assay: as above; settings: P. falciparum in erythrocytes, SYBR Green DNA, 72 h; series mostly up to 28.7 µM
How it was run: as §1

[4] = test system: AA1029; assay: as above; settings: P. falciparum in erythrocytes, SYBR Green DNA, 72 h; series mostly up to 28.7 µM
How it was run: as §1

[5] = test system: AS120; assay: as above; settings: P. falciparum in erythrocytes, SYBR Green DNA, 72 h; series mostly up to 28.7 µM
How it was run: as §1

[6] = test system: ATS189; assay: as above; settings: P. falciparum in erythrocytes, SYBR Green DNA, 72 h; series mostly up to 28.7 µM
How it was run: as §1

[7] = test system: ATS95; assay: as above; settings: P. falciparum in erythrocytes, SYBR Green DNA, 72 h; series mostly up to 28.7 µM
How it was run: as §1

[8] = test system: C2A; assay: as above; settings: P. falciparum in erythrocytes, SYBR Green DNA, 72 h; series mostly up to 28.7 µM
How it was run: as §1

[9] = test system: CP185; assay: as above; settings: P. falciparum in erythrocytes, SYBR Green DNA, 72 h; series mostly up to 28.7 µM
How it was run: as §1

[10] = test system: CP191; assay: as above; settings: P. falciparum in erythrocytes, SYBR Green DNA, 72 h; series mostly up to 28.7 µM
How it was run: as §1

[11] = test system: CP192; assay: as above; settings: P. falciparum in erythrocytes, SYBR Green DNA, 72 h; series mostly up to 28.7 µM
How it was run: as §1

[12] = test system: CP194; assay: as above; settings: P. falciparum in erythrocytes, SYBR Green DNA, 72 h; series mostly up to 28.7 µM
How it was run: as §1

[13] = at 28.7 µM (top of the series), parasite line A
[14] = at 28.7 µM (top of the series), parasite line B
[15] = at 12.8 µM (top of the series), parasite line A
[16] = at 12.8 µM (top of the series), parasite line B
Potency is read from the fitted curve at half-maximal effect.

Compound	activity, negative = inhibition [1, 13] [%]	activity, negative = inhibition [1, 14] [%]	Potency [2]	Potency [3]	Potency [4]	Potency [5]	Potency [6]	Potency [7]	Potency [8]	Potency [9]	Potency [10]	Potency [11]	Potency [12]	activity, negative = inhibition [1, 15] [%]	activity, negative = inhibition [1, 16] [%]	Potency ([1]; parasite line A)	Potency ([1]; parasite line B)
CO	8.74	-8	inactive	inactive	inactive	inactive	inactive	inactive	inactive	inactive	inactive	inactive	inactive				
O=P(O)(O)O	1.79	16.4	inactive	inactive	inactive	inactive	inactive	inactive	inactive	inactive	inactive	inactive	inactive				
C=CC(C)(O)CC/C=C(\C)CCC=C(C)C (stereo not given)	2.76	-4.38	inactive	inactive	inactive	inactive	inactive	inactive	inactive	inactive	inactive	inactive	inactive				
CNC(=O)C[C@@H](N)C(=O)N[C@@H](C(=O)N[C@@H]1C(=O)N2[C@@H]1SC(C)(C)[C@@H]2C(=O)O)c1ccc(O)cc1	11.3	15.8	inactive	inactive	inactive	inactive	inactive	inactive	inactive	inactive	inactive	inactive	inactive				
O=C(O)Cc1cc(I)c(Oc2ccc(O)c(I)c2)c(I)c1			inactive	inactive	inactive	inactive	inactive	inactive	inactive	inactive	inactive	inactive	inactive	1.81	6.07		
CCN(CC)CCC(=O)N1c2ccccc2Sc2ccc(C(F)(F)F)cc21	-4.68	-16.3	inactive	11.2 µM (active)	inactive	inactive	inactive	inactive	inactive	inactive	inactive	inactive	inactive				
Cc1ncc(C[n+]2csc(CCOP(=O)(O)O)c2C)c(N)n1	-5.57	6.98	inactive	inactive	inactive	inactive	inactive	inactive	inactive	inactive	inactive	inactive	inactive				
O=C(/C=C/c1cccc(F)c1)NC1CC1	-17.7	-9.61	inactive	inactive	inactive	inactive	inactive	inactive	inactive	inactive	inactive	inactive	inactive				
NCC[C@H](O)C(=O)N[C@@H]1C[C@H](N)[C@@H](O[C@H]2O[C@H](CN)[C@@H](O)[C@H](O)[C@H]2O)[C@H](O)[C@H]1O[C@H]1O[C@H](CO)[C@@H](O)[C@H](N)[C@H]1O	2.54	0.715	inactive	inactive	inactive	inactive	inactive	inactive	inactive	inactive	inactive	inactive	inactive				
CCCc1nc(C(C)(C)O)c(C(=O)OCc2oc(=O)oc2C)n1Cc1ccc(-c2ccccc2-c2nn[nH]n2)cc1	-15.7	-20.3	inactive	inactive	inactive	inactive	inactive	inactive	inactive	inactive	inactive	inactive	inactive				
CN(C)C=Nc1c(I)cc(I)c(CCC(=O)O)c1I	0.723	1.95	inactive	inactive	inactive	inactive	inactive	inactive	inactive	inactive	inactive	inactive	inactive				
NC(=S)N=Nc1ccc(NN=C(N)N)cc1			12.6 µM (active)	10 µM (active)	12.6 µM (active)	12.6 µM (active)	10 µM (active)	10 µM (active)	5.62 µM (active)	11.2 µM (active)	4.47 µM (active)	8.49 µM (active)	7.57 µM (active)			10 µM (active)	10 µM (active)
Cc1cc(=O)c(C(=O)N[C@@H](C(=O)N[C@@H]2C(=O)N3C(C(=O)O)=C(CSc4nnnn4C)CS[C@H]23)c2ccc(O)cc2)c[nH]1	5.19	9.95	inactive	inactive	inactive	inactive	inactive	inactive	inactive	inactive	inactive	inactive	inactive				
O=C1N=C2SCCN2C(=O)C1Cc1ccc(Cl)cc1 (stereo not given)	18.3	17.2	inactive	inactive	inactive	inactive	inactive	inactive	inactive	inactive	inactive	inactive	inactive				
O=c1[nH]c(=O)n([C@H]2C[C@H](O)[C@@H](CO)O2)cc1/C=C/Br	6.74	-10.9	inactive	inactive	inactive	inactive	inactive	inactive	inactive	inactive	inactive	inactive	inactive				
CCc1ccc(S(=O)(=O)O)cc1	-3.46	4.58	inactive	inactive	inactive	inactive	inactive	inactive	inactive	inactive	inactive	inactive	inactive				

Compound	activity, negative = inhibition [1, 13] [%]	activity, negative = inhibition [1, 14] [%]	Potency [2]	Potency [3]	Potency [4]	Potency [5]	Potency [6]	Potency [7]	Potency [8]	Potency [9]	Potency [10]	Potency [11]	Potency [12]	activity, negative = inhibition [1, 15] [%]	activity, negative = inhibition [1, 16] [%]	Potency ([1]; parasite line A)	Potency ([1]; parasite line B)
Cc1c(Cl)cccc1Nc1ncccc1C(=O)O	15.4	7.39	inactive	inactive	inactive	inactive	inactive	inactive	inactive	inactive	inactive	inactive	inactive				
CN1C(=O)OC(C)(C)C1=O			inactive	inactive	inactive	inactive	inactive	inactive	inactive	inactive	inactive	inactive	inactive	-13.9	4.58		
CCN(CC)C(=O)c1cccnc1	10.9	11.6	inactive	inactive	inactive	inactive	inactive	inactive	inactive	inactive	inactive	inactive	inactive				
CC(C)c1ncc([N+](=O)[O-])n1C	8.33	4.53	inactive	inactive	inactive	inactive	inactive	inactive	inactive	inactive	inactive	inactive	inactive				
N[C@H](CC(=O)O)C(=O)O	6.17	8.93	inactive	inactive	inactive	inactive	inactive	inactive	inactive	inactive	inactive	inactive	inactive				
CC(C)(C)c1ccc2c(S(=O)(=O)O)c(C(C)(C)C)ccc2c1	16.3	12.2	inactive	inactive	inactive	inactive	inactive	inactive	inactive	inactive	inactive	inactive	inactive				
O=C(O)c1ccc(OCCn2ccnc2)cc1	13.9	6.25	inactive	inactive	inactive	inactive	inactive	inactive	inactive	inactive	inactive	inactive	inactive				
COc1ccc(C(=O)c2ccc(C)cc2)c(O)c1	16.1	14.8	inactive	inactive	inactive	inactive	inactive	inactive	inactive	inactive	inactive	inactive	inactive				
O=C1[O][Bi][O]c2ccccc21	7.71	1.44	inactive	inactive	inactive	inactive	inactive	inactive	inactive	inactive	inactive	inactive	inactive				
O=C(NNCS(=O)(=O)O)c1ccncc1	13.1	6.08	inactive	inactive	inactive	inactive	inactive	inactive	inactive	inactive	inactive	inactive	inactive				
COc1ccc(/C=C/C(=O)OCCC(C)C)cc1	6.28	14.5	inactive	inactive	inactive	inactive	inactive	inactive	inactive	inactive	inactive	inactive	inactive				
C[C@H](O)CN(C)C	9.28	3.53	inactive	inactive	inactive	inactive	inactive	inactive	inactive	inactive	inactive	inactive	inactive				
CCCCC[C@H](O)/C=C/[C@@H]1[C@H]2C/C(=C/CCCC(=O)O)O[C@H]2C[C@H]1O	-0.331	0.715	inactive	inactive	inactive	inactive	inactive	inactive	inactive	inactive	inactive	inactive	inactive				
CN(Cc1ccccc1)Cc1ccccc1	9.08	-0.726	inactive	inactive	inactive	inactive	inactive	inactive	inactive	inactive	inactive	inactive	inactive				
CC1CC(OC(=O)C(O)c2ccccc2)CC(C)(C)C1 (stereo not given)	-16	-1.53	inactive	inactive	inactive	inactive	inactive	inactive	inactive	inactive	inactive		inactive				
O=C1c2ccccc2C(=O)C1c1ccc(F)cc1	-6.63	2.77	inactive	inactive	inactive	inactive	inactive	inactive	inactive	inactive	inactive	inactive	inactive				
